Data on 21 compounds can be found in PubChem BioAssay (NCI).

Test [1] is described as follows: NCI Yeast Anticancer Drug Screen. Data for the rad50 strain (AID 155).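 Further: 0% = growth of vehicle-only cultures of the same strain.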 The following applies: S. cerevisiae rad50 strain growth inhibition; at 50.0 µM; stronger effect = higher value. The procedure, abridged:
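Readout: growth inhibition relative to vehicle-treated cultures. Compound exposure was carried out in a genetically defined yeast strain deficient in DNA damage repair.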

Test [2] can be described thus: NCI Yeast Anticancer Drug Screen. Data for the mec2-1 strain (AID 157). The following applies: S. cerevisiae mec2-1 strain, at 50.0 µM, stronger effect = higher value. In short, it runs like this:
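Cells of the genetically defined mec2-1 yeast strain are incubated with test compound. Inhibition of growth is calculated against vehicle-treated controls.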

A short description of test [3]: NCI Yeast Anticancer Drug Screen. Data for the sgs1 mgt1 strain (AID 161).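 Further: 0% = growth of cultures given vehicle only.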 The following applies: S. cerevisiae sgs1 mgt1 strain, at 50.0 µM, stronger effect = higher value. The procedure, abridged:
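Mutant yeast exposed to compound; growth scored against vehicle-only wells.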

Test [4] in a line: NCI Yeast Anticancer Drug Screen. Data for the cln2 rad14 strain (AID 165).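 Further: 0% = growth equal to vehicle treated cultures.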 The following applies: S. cerevisiae cln2 rad14 strain, at 50.0 µM, stronger effect = higher value. The procedure, abridged: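 The screen exposed genetically defined yeast (cln2 rad14) to test compounds and scored growth inhibition relative to vehicle-treated controls.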
Test [5] in a line: NCI Yeast Anticancer Drug Screen. Data for the bub3 strain (AID 167). The following applies: S. cerevisiae bub3 mutant strain, at 50.0 µM, stronger effect = higher value. The procedure, abridged: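 Readout: yeast growth inhibition, expressed relative to vehicle-only wells. The test organism is a mutant strain from a panel with lesions in DNA repair or checkpoint genes.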
Test [6] in a line: NCI Yeast Anticancer Drug Screen. Data for the mlh1 rad18 strain (AID 175). To be noted: S. cerevisiae mlh1 rad18 strain growth inhibition; at 50.0 µM; stronger effect = higher value. The procedure, abridged: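 Compound-treated yeast growth, normalised to vehicle controls. Strain bears defined DNA repair mutations.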

This is part of a sample that, as a whole, favours compounds with a hit. Of some 79,000 tested, about 15% had one in any assay. Unmarked numbers belong to inactive results. Active and inactive are the calls of the source. No stated cut-off is given here; in the data, active means growth inhibition above about 70%; inactive means the rest.

In the case of `CCCCCCC(=O)/C=C/c1cc(Cl)cc(Cl)c1OCOC`, the growth inhibition in test [1] is 35%; in test [2] it was 26.1%; in test [3], 25.1%; in test [4], -4.4%; in test [5] it was 18.4%; in test [6], 5.6%.
On to `c1ccc(Sc2cccc3c(-c4ccccc4)c4cccc5c4c(c23)C[S+]5c2ccccc2)cc1` (stereo unspecified), for which the growth inhibition is 98.5% (active) in test [1]; 99.1% (active) in test [2]; 99.2% (active) in test [3]; 98.5% (active) in test [4]; 98.6% (active) in test [5]; 98.8% (active) in test [6].
Regarding `O=c1oc2ccc(Cl)cc2c(=O)n1-c1cc(Cl)ccc1[N+](=O)[O-]`, the growth inhibition is -4.65% in test [1]; -21% in test [2]; -6.8% in test [3]; -11.5% in test [4]; 0.45% in test [5]; 21.6% in test [6].
For `O=C(Nc1ccccc1)/C(N=Nc1ccccc1)=N\Nc1ccccc1`, the growth inhibition in test [1] is -12.6%; in test [2] it was -16.1%; in test [3], -10.4%; in test [4], -28.4%; in test [5], 6.6%; in test [6], 19.8%.
As to `CCCCCC(=O)OCC[N+](C)(C)C`, the growth inhibition is -29.8% in test [1]; -29.9% in test [2]; -6.95% in test [3]; 4.85% in test [4]; -25.2% in test [5]; -13.2% in test [6].
Consider `c1csc(CNc2cccc3ccccc23)c1`, for which the growth inhibition was 54.5% in test [1]; 25% in test [2]; 31.6% in test [3]; -22.1% in test [4]; 13.6% in test [5]; 28% in test [6].
On to `O=C1OI(OI2OC(=O)c3ccccc32)c2ccccc21` (tested in a mixture with another compound), for which the growth inhibition in test [1] was 11.7%; in test [2], -9.6%; in test [3], -19.1%; in test [4] it was -9.85%; in test [5], 17.9%; in test [6] it was 9.45%.
Consider `CN(C)CCNC(=O)c1cccc(C(=O)Nc2ccccc2)c1[N+](=O)[O-]`, for which the growth inhibition in test [1] was 13.7%; in test [2], -12.6%; in test [3], -7.7%; in test [4], 20.4%; in test [5], -9.95%; in test [6] it was -41.6%.
As for `O=C(O)C1C=CCN1` (stereo unspecified), the growth inhibition in test [1] is 0.8%; in test [2], 1.2%; in test [3], 0.15%; in test [4], -6.55%; in test [5] it was -18.6%; in test [6] it was -3.5%.
Consider `COc1ccc(C(=O)C(c2ccc(OC)cc2)C2(O)C(=O)Nc3ccc([N+](=O)[O-])cc32)cc1` (stereo unspecified), for which the growth inhibition was -7.65% in test [1]; 1.95% in test [2]; 6.2% in test [3]; 18.5% in test [4]; 5.65% in test [5]; 1.4% in test [6].
On to `CC(O)c1ccc(C(O)/C(=N\NC(=O)c2ccncc2)c2nc3ccc([N+](=O)[O-])cc3[nH]c2=O)cc1` (stereo unspecified), for which the growth inhibition in test [1] is -5.95%; in test [2], -10.2%; in test [3] it was 15.2%; in test [4], -60.7%; in test [5] it was -5.1%; in test [6], -2.25%.
`CCC1CCC(=O)NC1=O` (stereo unspecified): the growth inhibition in test [1] was -10.3%; in test [2], -1.15%; in test [3], 11.7%; in test [4], -7.75%; in test [5], -9.6%; in test [6] it was 1.5%.
For the compound `C=Cn1c([N+](=O)[O-])cnc1/C=C/c1ccc(C(=O)OCCN2CCOCC2)cc1`, the growth inhibition in test [1] is 68.8%; in test [2] it was 16.4%; in test [3], 78.3% (active); in test [4], 34.9%; in test [5], -10.2%; in test [6], 53%.
In the case of `Clc1ccc2nc[nH]c2c1`, the growth inhibition in test [1] was 10.1%; in test [2] it was 10.1%; in test [3] it was 4.5%; in test [4], 0.7%; in test [5], 5.9%; in test [6], 18.2%.
As for `O=C(CNC(=O)C(CCC(=O)OCc1ccccc1)NC(=O)OCc1ccccc1)NCC(=O)Oc1ccc([N+](=O)[O-])cc1` (stereo unspecified), the growth inhibition is 25.1% in test [1]; 13.6% in test [2]; 10.3% in test [3]; 9.3% in test [4]; 4% in test [5]; 18.1% in test [6].
In the case of `CCCCCC/C=N\NC(N)=S`, the growth inhibition is -17.1% in test [1]; 14.2% in test [2]; 30.4% in test [3]; -71.1% in test [4]; 17.9% in test [5]; 28.2% in test [6].
As to `COC(=O)c1cc(C(c2cc(C)c(O)c(C(=O)OC)c2)c2cc(C)c(O)c(C(=O)OC)c2)cc(C)c1O`, the growth inhibition in test [1] is -6.9%; in test [2], 10.6%; in test [3], -4.4%; in test [4], -6.2%; in test [5], -0.3%; in test [6], 3.9%.
As for `COC(=O)C(CCc1ccc([N+](=O)[O-])cc1)(CCc1ccc([N+](=O)[O-])cc1)C(=O)OC`, the growth inhibition in test [1] is 19.2%; in test [2], 3.25%; in test [3], 4.15%; in test [4], -17.9%; in test [5], 24.2%; in test [6], 34.9%.
As for `CC12CC3CC(C)(C1)CC(CN=C(N)CS)(C3)C2`, the growth inhibition is 98.9% (active) in test [1]; 99.5% (active) in test [2]; 99.5% (active) in test [3]; 99.2% (active) in test [4]; 99.2% (active) in test [5]; 99.3% (active) in test [6].
As to `O=[N+]([O-])c1ccc(OCc2ccccc2)c(Cl)c1`, the growth inhibition in test [1] was -4.2%; in test [2], 17.1%; in test [3] it was 25.9%; in test [4] it was -13.8%; in test [5], 46.3%; in test [6] it was 30.4%.
`NCC(N)C(O)C(O)C(O)CO` (stereo unspecified): the growth inhibition is 5.65% in test [1]; -2.25% in test [2]; -2.85% in test [3]; -43.1% in test [4]; -16.4% in test [5]; 2.7% in test [6].
